Screens (PubChem)
KB-V1 MDR tox = KB-V1 MDR subline cytotoxicity | KB-V1 MDR cells viability, CellTiter-Glo, 72 h | Potency, µM (doses to about 46.1 µM), actives largely listed as cytotoxic | 3.4% of 400,000 active | AID 1347076; also: % is scaled to controls: 0 for no effect and ±100 for the full control effect; nearly all actives have a fitted effect of over 60% in size
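Compound-treated KB-V1 multidrug-resistant cells, 72 h, 37 degrees C; viability by CellTiter-Glo. Fitted qHTS curves give the values.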
MCF10A rereplic = induces DNA re-replication in MCF 10a normal breast cells; MCF 10A DNA re-replication, Hoechst nuclear intensity, 48 h; Potency, µM (top dose mostly 46.1 µM), inactives show at the top dose activity, positive = re-replication, actives largely listed as activators; 2.9% of 350,000 active; AID 624296; also: % of control where 0% means no effect; nearly all actives have a fitted effect of over 50% in size
HT1080NT lethal = kills 2HG-producing HT-1080-NT fibrosarcoma cells. HT-1080-NT fibrosarcoma viability, CellTiter-Glo ATP luminescence, 48 h. Potency, µM (doses to about 46.1 µM), without a hit: at the top dose activity, negative = less viability, hits mostly cytotoxic. 1.6% of 360,000 active. AID 686970;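 also: NT is the 2HG producing partner of a matched IDH1 knockdown line; 0% = DMSO-treated cells and -100% = media-only wells without cells; nearly all actives have a fitted effect of over 55% in size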
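Viability of the 2HG-overproducing fibrosarcoma line after 48 hours of compound exposure at 37 degrees C was determined by luminescence with CellTiter-Glo, and concentration-effect curves were then fitted and categorized.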
KB-3-1 tox = KB-3-1 parental cell cytotoxicity | KB-3-1 viability, CellTiter-Glo ATP luminescence, 72 h | Potency, µM (top dose mostly 46.1 µM), usual class: cytotoxic | 1.4% of 400,000 active | AID 1347075; also: % is scaled to controls: 0 for no effect and ±100 for the full control effect; nearly all actives have a fitted effect of over 60% in size
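Luminescent ATP read-out (CellTiter-Glo) measures survival of drug-naive KB-3-1 cells after 72 h compound exposure at 37 °C. Titration series was screened from lowest to highest concentration, with DMSO vehicle plates as background controls.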
SW480 rerep = DNA re-replication induction in SW480 cells; SW480 DNA re-replication, Hoechst DNA content imaging, 48 h; Potency, µM (series often up to 46.1 µM), without a hit: at the highest dose re-replication activation, actives largely listed as activators; 1.8% of 340,000 active; AID 624297; also: % of control where 0% means no effect; nearly all actives have a fitted effect of over 55% in size
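Quantitative HTS format with DMSO vehicle controls; 48 hr drug incubation at 37 C, then 40 min Hoechst staining and scanning imager measurement at 405 nm excitation.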
HT1080 IDH1KD tx = HT-1080 IDH1 knockdown cell toxicity (counter line); HT-1080 IDH1 knockdown viability, ATP luminescence, 48 h; AID 686971; 2% of 360,000 active; Potency, µM (highest dose often 46.1 µM), for the others: at the top dose activity, negative = toxicity, hits mostly cytotoxic;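 also: 0% = DMSO wells and -100% = cell-free medium wells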
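IDH1KD HT-1080 cells, 750/well, RPMI + 5% FBS; compound pinned after 2 h settling; 48 h, 37 °C; CellTiter-Glo luminescence; % activity normalised to DMSO and no-cell wells; curves fitted, classed by r2 and efficacy.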
Active calls of the source: *; i = inactive; u = inconclusive; x = not tested or not shown. Shown are actives, neighbours in structure and some others; about 8% of the full set was active somewhere. Calls follow the shape of the dose curve; as a rule, active = well fitted curve in the direction sought with a large enough effect; inconclusive = small, poorly fitted or top-dose-only effect, or another doubt; inactive = no such curve, though single readings can be large; an effect the other way counts as inactive or inconclusive. Potency is read from the fitted curve at half-maximal effect.

SMILES	KB-V1 MDR tox	MCF10A rereplic	HT1080NT lethal	KB-3-1 tox	SW480 rerep	HT1080 IDH1KD tx
COCc1cc(C)nc2sc(C(=O)Nc3cccc(OC)c3)c(N)c12	i	10µM*	9%	i	18µM*	2%
Cc1nn(-c2ccccc2)c(Cl)c1C(=O)NCc1cccs1	15µM*	16%	14%	i	-3%	27%
Cn1c(C(=O)OC(C(=O)NC2CCCCC2)c2cccnc2)cc2sccc21 (stereo not given)	i	1%	-10%	i	3%	1%
CCc1nn(CC(=O)NCCc2ccc(OC)cc2OC)c(=O)c2cc3c(OC)cccc3n12	i	x	x	i	x	x
Cc1nc([N+](=O)[O-])c(Sc2nc3ccccc3[nH]2)n1Cc1ccccc1	i	u	12%	i	u	6%
COc1ccc(S(=O)(=O)N2CCN(Cc3c[nH]c4ccccc34)CC2)cc1	i	1%	-2%	i	0%	-2%
Cc1ccc(C)c(NC(=O)C2CCCN(S(=O)(=O)c3cccc4nsnc34)C2)c1 (stereo not given)	i	x	x	i	x	x
O=C1CC(c2nc3ccccc3n2CCCOc2ccccc2)CN1c1ccc(F)cc1 (stereo not given)	i	x	x	u	x	x
COCCCNC(=O)c1cc2c(=O)n(C)c3ccccc3c2n1C	16µM*	27%	-17%	10µM*	u	-27%
COc1ccc(-c2csc3nc(-c4cccnc4)nc(Cl)c23)cc1OC	i	18µM*	-26%	i	u	u
CC(=NNC(=S)Nc1cccc(Cl)c1)c1ccccn1	u	u	18µM*	u	u	u
Cc1cccn2c(=O)c3cc(C(=O)NCc4cccnc4)c(=N)n(C(C)C)c3nc12	i	u	-1%	i	u	-4%
CCN(CC)S(=O)(=O)c1cccc(-c2nnc(SCCCC(=O)c3ccc(F)cc3)o2)c1	16µM*	21%	-10%	i	-12%	-16%
Cc1cc(N2CCC(C(=O)Nc3ccc(F)cc3C)CC2)n2nc(C)c(-c3ccc(Cl)cc3)c2n1	i	x	x	i	x	x
COc1ccc(N(C(=O)c2cccc(C)c2)S(=O)(=O)c2ccc3c(c2)n(C)c(=O)n3C)cc1	i	x	x	i	x	x
O=C(CN1C(=O)C2(SCC(=O)N2c2ccc(F)c(F)c2)c2ccccc21)Nc1ccccc1F (stereo not given)	i	x	x	i	x	x
CC1(c2cccc3ccccc23)OC(=O)c2ccccc21 (stereo not given)	18µM*	u	-4%	u	11%	u
COc1ccc(CCNC(=O)Cn2cc(S(=O)(=O)Cc3ccc(F)cc3)c3ccccc32)cc1OC	i	x	x	i	x	x
C/C(=N\NC(=O)C(=O)Nc1cc(Cl)ccc1Cl)c1ccncc1	i	16%	5%	i	-3%	1%
CC(=O)COc1ccc2c3c(c(=O)oc2c1)CCCC3	12µM*	-1%	16%	i	-4%	5%
O=[N+]([O-])c1ccc(N2CCN(Cc3ccccc3)CC2)s1	u	-3%	-12%	i	7%	-4%
COc1ccc(CCNC(=O)C(=O)NCC(c2ccc3c(c2)OCO3)N2CCOCC2)cc1 (stereo not given)	i	x	x	i	x	x
COc1ccc(S(=O)(=O)Cc2ccc(C(=O)NCCCN(C)c3ccccc3)o2)cc1	6.5µM*	3%	-15%	i	-1%	-22%
Cc1ccc(C(NC(=O)N2CCOCC2)=C(Cl)Cl)cc1F	i	u	u	i	21%	14µM*
COc1ccc(-c2csc(N3C(=O)C4C5c6ccccc6C(c6ccccc65)C4C3=O)n2)cc1 (stereo not given)	6.5µM*	-1%	17%	i	-5%	u
SMILES	KB-V1 MDR tox	MCF10A rereplic	HT1080NT lethal	KB-3-1 tox	SW480 rerep	HT1080 IDH1KD tx
O=C(CCCn1c(=O)c2sccc2n(Cc2ccc(F)cc2)c1=O)NCc1ccco1	i	6%	10µM*	u	6%	u
N#C/C(C(N)=O)=c1/ccc2c(c1)N1C3=C(CCCC3)CC3CCCCC31N=2 (stereo not given)	23µM*	-4%	-3%	u	2%	-3%
CCCCNC(=O)CSc1nc(-c2ccc(OC)cc2)cc(C(F)(F)F)n1	i	x	x	i	x	x
CCOc1ccc(C2N3CC4(C(C)C)CN2CC(C(C)C)(C3)C4=O)cc1OC (stereo not given)	i	x	x	i	x	x
O=C(NC1CCCC1)C(c1ccco1)N(Cc1ccccc1)C(=O)c1csnn1 (stereo not given)	13µM*	2%	2%	i	-2%	-5%
CCN(CC)c1ccc(NC(=O)CCCCCN2C(=O)c3ccccc3C2=O)cc1	4.6µM*	5%	-6%	i	-3%	-11%
CCOc1ccc(NS(=O)(=O)c2ccc3c(c2)oc(=O)n3C)cc1	15µM*	-3%	-1%	i	-5%	6%
O=C(c1csc(Nc2ccccc2Cl)n1)N1CCCC1	21µM*	-2%	-1%	i	-1%	9%
CCOC(=O)c1cc(-c2ccccc2)nc2ccc(C)cc12	u	u	11%	i	4%	-3%
Cc1cc(=O)oc2cc(OCC(=O)N3CCOCC3)c(Cl)cc12	9.2µM*	-6%	5%	i	3%	6%
CC(C)n1c(SCC(=O)Nc2ccc(F)cc2)nc2c(oc3ccccc32)c1=O	i	x	x	i	x	x
Cc1ccc(CCNC(=O)CCn2nc(-c3ccc(Cl)cc3)ccc2=O)cc1	i	x	x	i	x	x
O=C(CCc1ccccc1)NC(NC(=S)Nc1cccc(Cl)c1)C(Cl)(Cl)Cl (stereo not given)	u	5.8µM*	10%	i	-11%	17%
Cc1cc(C)c(NC(=O)C2CCN(c3nnc(C)c4c(C)n(-c5ccccc5)nc34)CC2)c(C)c1	i	x	x	i	x	x
CCn1c(SC)nc2c(c1=O)SC(C)C2 (stereo not given)	i	21µM*	8%	i	-17%	2%
CCc1ccccc1Nc1cc(C(=O)NC(C)c2ccccc2)c2ccccc2n1 (stereo not given)	i	x	x	i	x	x
COC(=O)N/N=C/c1cn(CCCOc2ccccc2)c2ccccc12	23µM*	u	-21%	u	u	u
COc1cc(C2c3c(oc4ccc(C)cc4c3=O)C(=O)N2Cc2ccccc2)ccc1O (stereo not given)	i	x	x	i	x	x
O=C(c1[nH]c(C(F)(F)F)nc1-c1ccccc1)N1CCN(c2ccccc2)CC1	u	x	u	6.5µM*	x	2.1µM*
c1ccc2c(c1)Sc1ccccc1N2CCN1CCCC1	x	7%	x	x	3%	x
Nc1cc(Cc2ccccc2)ccc1O	18µM*	u	0%	i	10%	-4%
